Screening results: PubChem BioAssay, several laboratories
Sampled rows, rich in hits. Any-hit rate of the full collection: about 2.3%.
BCLXL inh – blocks human Bcl-xL binding to Bim BH3 peptide; Q07817; GST-Bcl-xL / FITC-Bim BH3 peptide fluorescence polarization; inhibition, % at 10.9 µM; 320,000 compounds, 0.7% hits;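 active = inhibition above the mean of all tested compounds plus 3 SD, cutoff set per campaign, cut at about 30% in these data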;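 note: 0% = DMSO wells and 100% = unlabeled Bim-BH3 peptide competitor; inhibitors lower millipolarization by displacing the labeled peptide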
MCL1 BIM primary – disrupts human MCL1 binding to BIM-BH3 peptide; AID 2057; Q07820; GST-MCL1 / FITC-Bim-BH3 fluorescence polarization; inhibition, % at 10.9 µM; 320,000 compounds, 0.68% hits;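 active = inhibition above the mean inhibition of all tested compounds plus 3 SD, set per campaign, cut at about 40% in these data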;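 note: 0% = DMSO wells and 100% = unlabeled Bim-BH3 peptide control; higher means more loss of mP so more displacement of Bim peptide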
Mcl1 Noxa PPI – disrupts binding of human Mcl-1 to Noxa peptide. TR-FRET Mcl-1/Noxa peptide binding, 2 h. 220,000 compounds, 1.5% hits. inhibition, % at 21.7 µM. AID 1022;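 active = compounds that cut the protein-peptide binding signal by more than 50% relative to plate controls in a single-dose test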;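 note: His-tagged Mcl-1 with rhodamine Noxa BH3 peptide and terbium anti-His antibody; 0% = Mcl-1 plus Noxa peptide wells and 100% = peptide-only wells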
Mcl1-Bid inh – Mcl-1/Bid interaction inhibition; Q07820; TR-FRET Mcl-1/Bid-Dy647 peptide binding, 1536-well; inhibition, % at 21.7 µM; 220,000 compounds, 0.97% hits;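 active = compounds that cut the binding signal by more than half at the single screening dose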;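 note: His-tagged Mcl-1 with europium anti-His antibody binding Bid BH3 peptide; 0% = Mcl-1 plus peptide wells and 100% = peptide-only wells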
Mcl-1 Bim block – human Bim-Mcl-1 interaction inhibition | Q07820 | Bead-based flow cytometry, Bim peptide-Mcl-1 binding | inhibition, % at 10 µM | 190,000 compounds, 0.1% hits; in the data active = inhibition above about 40%;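 note: 0% = no compound tracer wells and 100% = peptide blocker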
GLD-1 TGE inh – GLD-1-TGE RNA interaction inhibition (C. elegans) | Q17339 | purified GLD-1 + fluorescein TGE RNA, fluorescence polarization | inhibition, % at 5.96 µM | 320,000 compounds, 0.44% hits | AID 2280;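 active = percent inhibition above a per-plate cutoff, the plate mean of test compounds plus 3 SD, cut at about 30% in these data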;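 note: 0% = DMSO wells with GLD-1 and probe and 100% = wells lacking GLD-1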
Target sequence (Q17339 whole entry, looked up): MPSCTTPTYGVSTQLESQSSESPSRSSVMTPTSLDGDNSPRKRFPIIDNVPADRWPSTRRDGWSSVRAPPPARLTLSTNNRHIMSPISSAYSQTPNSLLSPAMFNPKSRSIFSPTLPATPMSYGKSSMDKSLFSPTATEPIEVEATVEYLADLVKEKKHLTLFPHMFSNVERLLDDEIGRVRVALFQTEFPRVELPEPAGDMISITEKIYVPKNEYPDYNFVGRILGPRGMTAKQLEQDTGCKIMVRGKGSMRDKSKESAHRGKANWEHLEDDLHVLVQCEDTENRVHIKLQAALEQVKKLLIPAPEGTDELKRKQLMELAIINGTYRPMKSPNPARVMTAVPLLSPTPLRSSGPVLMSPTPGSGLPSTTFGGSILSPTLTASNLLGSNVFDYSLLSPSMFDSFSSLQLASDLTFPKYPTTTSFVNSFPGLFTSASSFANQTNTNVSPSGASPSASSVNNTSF
* = called active by the depositor; / = no result shown.

SMILES	BCLXL inh	MCL1 BIM primary	Mcl1 Noxa PPI	Mcl1-Bid inh	Mcl-1 Bim block	GLD-1 TGE inh
COc1cccc(/C=N/NC(=O)C(=O)N/N=C/c2cccc(OC)c2O)c1O	/	/	59*	-71	3	/
COc1ccc2c(=O)c3c(=O)n(-c4ccccc4)c(-c4ccco4)nc3oc2c1	-3	3	34	-7	-1	8
COc1cc(OC)c(-c2nn3c(-c4ccco4)nnc3s2)cc1OC	/	/	64*	-8	4	/
Cc1cc(Cl)ccc1-n1c(-c2cccnc2)n[nH]c1=S	-21	-7	59*	-93	/	-3
ClC(/C=N/n1cnnc1)=C/c1ccccc1	5	4	10	-55	/	10
COC(=O)CCCC1=CC2=C(c3ccccc3)C(=O)C(C)(OC(=O)C3CCCC3)C(=O)C2=CN1C1CCCC1 (stereo not drawn)	12	15	-2	-117	/	10
COc1cccc(NC(=O)c2ccc(N3C(=O)C4CC=CCC4C3=O)cc2)c1 (stereo not drawn)	7	5	/	/	/	2
Cc1ccc2nc(Cc3ccc(N)cc3)[nH]c2c1	-1	2	29	34	0	5
Cc1ccccc1CNS(=O)(=O)c1c(C)[nH]c(C)c1C(=O)N1CCCCC1	-1	1	/	/	/	0
Cc1cccc(C)c1NC(=O)CSc1nc(COc2ccccc2)nc2ccccc12	1	28	0	59*	10	0
O=C(c1ccco1)N1CCN(C(c2ccc(Cl)cc2)c2nnnn2CC2CCCO2)CC1 (stereo not drawn)	2	7	15	55*	-6	6
COc1cc(C(=O)Nc2nc3ccc4nc(C)sc4c3s2)cc(OC)c1OC	-1	-3	12	4	-3	-1
CC1CN(C2CCN(S(=O)(=O)Cc3ccccc3)CC2)CC(C)O1 (stereo not drawn)	0	-9	14	51*	0	2
CC(C)C(OC(=O)CN1C(=O)c2ccccc2C1=O)C(=O)NC1CCCC1 (stereo not drawn)	1	0	/	/	/	-7
CCOc1ccc(S(=O)(=O)c2c[nH]c3ccc(C)cc3c2=O)cc1	41*	19	/	/	/	19
COCCN1C(=O)/C(=C/c2ccc(Oc3ccc([N+](=O)[O-])cn3)c(OC)c2)SC1=Nc1ccccc1	5	6	-17	-15	18	-1
CSCCC(NC(=O)c1ccc(Cl)c([N+](=O)[O-])c1)C(=O)N1CCN(C/C=C/c2ccccc2)CC1 (stereo not drawn)	4	2	/	/	/	1
COc1ccc(C(=O)Nc2nc3ccc4nc(C)sc4c3s2)cc1	-7	-15	53*	13	2	2
CCNc1nc(NCc2ccccc2)nc(SCC(=O)Nc2ccccc2)n1	4	-2	10	53*	-5	8
O=C(OCc1nc2ccsc2c(=O)[nH]1)c1cc(Br)c(Br)s1	5	1	/	/	/	1
COc1ccc(C(=O)N/C(=C\c2cn(C)c3ccccc23)C(=O)NCCCn2ccnc2)cc1	2	3	/	/	/	2
CC(=O)N(c1nnc(-c2ccc(C)cc2)s1)C1CCCC1	-1	0	/	/	/	4
CC(C)c1ccc(S(=O)(=O)/N=C2/C=CC(=O)c3ccccc32)cc1	/	/	78*	0	0	/
CC(=O)Oc1cccc(/C=c2\sc3nc(-c4ccco4)nn3c2=O)c1	11	25	29	-30	-4	-1
COc1ccc(-c2ccc(/C=C3/C(=N)N4C=CSC4=NC3=O)o2)c([N+](=O)[O-])c1	11	6	83*	75*	0	3
SMILES	BCLXL inh	MCL1 BIM primary	Mcl1 Noxa PPI	Mcl1-Bid inh	Mcl-1 Bim block	GLD-1 TGE inh
O=S(=O)(Nc1ccccc1N1CCOCC1)c1c(F)cc(F)cc1Br	/	/	/	/	/	-1
C/C=C\C=C/C(=O)Nc1cccc(C2=NOC3(C2)C[C@@H](C(N)=O)N(C(=O)c2ccccc2)C3)c1 (stereo partly drawn)	4	-3	75*	21	/	-6
Cc1cccc(Cn2c(N3CCc4ccccc4C3)nc3c2c(=O)[nH]c(=O)n3C)c1	0	0	63*	1	1	6
CC(=O)N1CCN(c2nc(-c3ccco3)c3c(c2C#N)CC(C)(C)SC3)CC1	12	8	17	-18	-3	5
CCN(CC)CCn1nc2c3c(cccc3c1=O)-c1ccccc1-2	3	6	70*	-3	-1	0
Cc1ccc(S(=O)(=O)NCC2CCC(C(=O)NCc3cccnc3)CC2)cc1 (stereo not drawn)	2	0	3	-1	-1	1
OCCNCCCOc1ccc(Cl)cc1Br	3	-1	-1	1	-3	-1
O=C(CCC(=O)Nc1nnc(C2CCCCC2)s1)Nc1ccc(F)cc1	2	4	/	/	/	0
O=C(CCCN1C(=O)NC2(CCCC2)C1=O)NCc1ccccc1	7	9	/	/	/	7
COC(=O)/C=C(\C)N=Nc1c(O)[nH]c2ccccc12	6	0	52*	34	/	6
O=C(Nc1cccc(-c2ccc3nncn3n2)c1)c1ccco1	6	-3	-6	-9	41*	0
CCN1CCN(Cc2c(O)ccc3c2O/C(=C\C=C\c2ccccc2OC)C3=O)CC1	39*	2	-2	-63	-5	-22
Oc1cc(-n2cccn2)c(O)cc1-n1cccn1	13	8	70*	-241	/	19
O=C(Cn1c(O)c(/C=C2\C=Nc3ccccc32)sc1=O)N1CCOCC1	4	9	1	-21	3	2
COc1cc(/C=C/c2nnc3c4ccccc4ncn23)cc(OC)c1OC	3	-4	52*	2	-5	6
COc1cc(/C=C(\CC(=O)O)c2nc3ccccc3s2)cc(OC)c1O	17	15	58*	19	-1	-4
COc1ccc(-c2csc(NC(=O)/C(N=Nc3ccccc3)=C(\C)O)n2)cc1	-1	-2	9	-33	41*	-7
Cc1nc(NC(=O)c2ccco2)sc1-c1csc(Nc2ccc(Cl)cc2)n1	-3	-11	62*	25	-2	-8
O=S1(=O)c2ccccc2N=NN1Cc1cc(Cl)cc(Cl)c1	15	17	99*	49	-3	4
COC/C=C/C1=CC2=CC(=O)C(C)(OC(=O)c3cnc4ccccc4n3)C(=O)C2=CN1c1ccc(CO)cc1 (stereo not drawn)	20	91*	/	/	/	12
O=C(NCCN1CCN(c2ccccc2)CC1)c1ccc2c(c1)[nH]c(=S)n1c3ccccc3nc21	1	-5	51*	9	-2	2
N#C/C(=C\c1ccccc1Cl)C(=O)Nc1ccccn1	7	7	/	/	/	-2
Cn1c(=O)c(C(=O)CSc2nnc(Nc3ccccc3)s2)c(N)n(Cc2ccccc2)c1=O	-2	-10	70*	17	-4	3
Nc1cc(N)c(OCC(F)(F)F)cc1OCC(F)(F)F	39*	29	13	-45	0	30
CN=C1S/C(=C\c2ccc(O)c(OC)c2)C(=O)N1C	-12	-16	/	/	/	-23
